BAZ2B inh = qHTS Assay for Inhibitors of BAZ2B. Bromodomain adjacent to zinc finger domain protein 2B (Homo sapiens), Q9UIF8. AlphaScreen BAZ2B-H3K14Ac peptide displacement. Potency, µM (top dose mostly 114 µM), for the others: at the highest dose activity change, negative = inhibition, actives largely listed as inhibitors. AID 504333, 2011. actives 4.4% (n = 360,000); note: % is set by controls: 0 for no effect and ±100 for the full control effect; nearly all actives have a fitted effect of over 60% in size
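AlphaScreen displacement of biotin-H3(5-23)K14Ac peptide (50 nM final) from BAZ2B (50 nM final) in PBS pH 7.4, 0.01% Tween-20; complex preformed 30 min RT, then compounds (top 110 uM) 30 min RT, beads 20 min dark.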
L3MBTL1 inh = qHTS Assay for the Inhibitors of L3MBTL1; AID 485360, 2010; actives 0.66% (n = 230,000); Potency, µM (series often up to 57.1 µM), without a hit: top-dose activity, negative = inhibition, actives largely listed as inhibitors; AlphaScreen L3MBTL1–H3K9me1 peptide binding; Lethal(3)malignant brain tumor-like protein 1 (Homo sapiens), Q9Y468; note: % is set by controls: 0 for no effect and ±100 for the full control effect; nearly all actives have a fitted effect of over 60% in size
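Displacement of a biotinylated histone H3(1-15) peptide monomethylated at Lys9 (75 nM) from L3MBTL1 (50 nM) was measured by AlphaScreen after a 30 min room-temperature compound incubation; cefsulodin titration served as intraplate control.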
GLS inhibitor = qHTS for Inhibitors of Glutaminase (GLS) | Glutaminase kidney isoform, mitochondrial (Homo sapiens), O94925 | GLS enzymatic activity, qHTS titration | Potency, µM (series often up to 45.5 µM), for the others: top-dose activity change, negative = inhibition, usual class: inhibitors | actives 0.21% (n = 410,000) | AID 624170, 2012; note: % is set by controls: 0 for no effect and ±100 for the full control effect
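hKGA in 45 mM KH2PO4 (pH 8.2), 0.02% Tween-20 with compound, then 1mM L-Glutamine (stock as added) plus glutamate oxidase/HRP/Amplex red coupling mix. Fluorescence read initially and after 30 min at RT; signal change reflects glutamate formation.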
G9a inh = qHTS Assay for Inhibitors of Histone Lysine Methyltransferase G9a. G9a H3K9 monomethylation, AlphaScreen, 2 h. Potency, µM (series often up to 102 µM), for inactives: top-dose activity, negative = inhibition, actives largely listed as inhibitors. actives 8.8% (n = 350,000). AID 504332, 2011; note: % is set by controls: 0 for no effect and ±100 for the full control effect; nearly all actives have a fitted effect of over 75% in size
Target sequence (Q96KQ7 913-1193 limits assumed): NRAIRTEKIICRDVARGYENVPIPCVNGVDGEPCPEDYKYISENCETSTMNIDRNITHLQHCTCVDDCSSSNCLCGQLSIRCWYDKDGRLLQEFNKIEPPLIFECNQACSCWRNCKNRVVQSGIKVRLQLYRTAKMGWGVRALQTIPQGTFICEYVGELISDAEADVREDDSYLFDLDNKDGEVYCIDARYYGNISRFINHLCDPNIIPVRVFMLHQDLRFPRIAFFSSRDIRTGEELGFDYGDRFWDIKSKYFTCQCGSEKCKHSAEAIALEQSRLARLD
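Signal arises when biotinylated H3K9 peptide, once monomethylated, bridges streptavidin donor and antibody-captured acceptor beads. Enzyme at 20 nM was preincubated 15 min with test compounds; peptide 500 nM and SAM 20 uM then reacted for 2 h.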
HP1b binding inh = HTS for Inhibitors of HP1-beta Chromodomain Interactions with Methylated Histone Tails | Chromobox protein homolog 1 (Homo sapiens), P83916 | AlphaScreen HP1-beta / biotin-H3K9me3 peptide binding | Potency, µM (titrated, usually from 114 µM), for inactives: at the top dose activity change, negative = inhibition, actives largely listed as inhibitors | actives 0.56% (n = 390,000); note: nearly all actives have a fitted effect of over 70% in size
Target sequence (P83916 whole entry, looked up): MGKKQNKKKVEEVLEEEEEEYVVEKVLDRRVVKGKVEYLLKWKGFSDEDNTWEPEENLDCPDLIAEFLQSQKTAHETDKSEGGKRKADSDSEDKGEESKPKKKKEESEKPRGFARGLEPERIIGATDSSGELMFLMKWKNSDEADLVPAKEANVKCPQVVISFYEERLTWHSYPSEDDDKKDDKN
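HP1-beta protein (50 nM final) preincubated 30 min at room temperature with biotinylated H3(1-18)K9me3 peptide (50 nM) in PBS pH 7.4, 0.01% Tween-20, then compound added for 30 min. AlphaScreen streptavidin donor/nickel chelate acceptor beads (10 ug/mL final), 30 min dark, luminescence read.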
JMJD2A Tudor = qHTS Assay for Inhibitors of JMJD2A-Tudor Domain | Lysine-specific demethylase 4A (Homo sapiens), O75164 | Potency, µM (doses to about 114 µM), for the others: at the highest dose activity change, negative = inhibition, most hits filed as inhibitors | AID 504339, 2011 | AlphaScreen JMJD2A-Tudor / H3K4me3 peptide binding | actives 4.4% (n = 390,000); note: % is set by controls: 0 for no effect and ±100 for the full control effect; nearly all actives have a fitted effect of over 50% in size
Active calls of the source: *; ? = inconclusive; nt = no result shown; ! = repeats disagree; [ ] = remark or other dose. This is a sample that favours compounds with a hit; in the whole collection about 10% have one here. Calls come from the whole dose curve; as a rule, active = well fitted curve in the direction sought with a large enough effect; inconclusive = small, poorly fitted or top-dose-only effect, or another doubt; inactive = no such curve, though single readings can be large; an effect the other way counts as inactive or inconclusive. Potency is the fitted concentration of half-maximal effect.

SMILES	BAZ2B inh	L3MBTL1 inh	GLS inhibitor	G9a inh	HP1b binding inh	JMJD2A Tudor
Cc1nc2ccccn2c1-c1csc(NCc2ccco2)n1	50.1µM*	-14.0%[11.4 µM]	0.7%	8.91µM*	2.4%	-33.6%[57.1 µM]
O=C(O)CC1NC(=S)N(c2ccccc2)C1=O (stereo unspecified)	11.5%	-4.3%	7.1%	?	8.7%	?
COc1ccccc1NC(=O)C1=C(C)Nc2nnnn2C1c1ccccc1OC (stereo unspecified)	1.9%	nt	19.0%	-21.1%[12.7 µM]	34.0%	-14.8%
CC(=O)c1ccc(N2CCN(C(=O)c3cn(C)c(=O)c4c3c3ccccc3n4C)CC2)cc1	-23.4%	nt	-1.9%	0.8%[59 µM]	30.3%	-17.4%
CCOC(=O)N1CCN(S(=O)(=O)CCNC(=O)c2ccccc2)CC1	-1.6%	3.0%	-3.9%	-28.3%	-11.0%	-12.1%
C/C(=N\N1CCN(c2ccc(Cl)cc2)CC1)c1ccco1	?	-12.6%	-0.3%	?	22.4%	-1.3%
COc1ccc(C2=CC3=C(Br)C(=O)C(C)(OC(=O)c4cccs4)C(=O)C3=CO2)cc1 (stereo unspecified)	nt	nt	1.4%	nt	?	28.2µM*
CCC(Sc1ccc2nnc(-c3ccc(OC)c(OC)c3)n2n1)C(=O)O (stereo unspecified)	-1.5%	nt	1.5%	7.94µM*	32.0%	-20.1%
COc1cc(/C=C2/C(=N)N3C(=NC2=O)SN=C3S(C)(=O)=O)ccc1OS(=O)(=O)c1ccccc1	50.1µM*	nt	nt	25.1µM*	nt	nt
O=C1c2sccc2-c2cccc3cccc1c23	nt	nt	9.9%	nt	nt	nt
COc1ccc(N2CCN(C(=O)CSc3nnc4c(C)cc5c(C)cc(C)cc5n34)CC2)cc1	6.2%	-0.9%	29.0%	?	-20.6%	?
Nc1c(C(=O)c2ccc(Cl)cc2)sc2nsc(SCCN3CCOCC3)c12	17.4%	33.2%	36.9%	nt	62.9%	7.2%
CCOc1ccc(Nc2nc3ccccc3n3c(CC)nnc23)cc1	-26.3%	nt	13.2%	-29.5%[59 µM]	15.6%	-5.1%
C=CCOc1ccc2ccccc2c1CNn1c(C)n[nH]c1=S	40.9%	18.0%	4.7%	nt	26.8%	?
COc1ccc(-c2csc3ncnc(Nc4ccc(OC)c(OC)c4)c23)cc1	-30.5%	nt	18.3%	5.4%[59 µM]	-0.7%	?
CC(C)OCCCNC(=O)C(NS(=O)(=O)c1ccc2c(c1)c(=O)n(C)c(=O)n2C)c1ccccc1 (stereo unspecified)	-4.1%	4.1%	nt	14.1µM*	nt	nt
CC(C)CCN1C(=O)c2ccccc2CC1(C)C(=O)NC1CCC(C)CC1 (stereo unspecified)	-1.2%	nt	-10.5%	4.6%[59 µM]	3.1%	-13.1%
CCOc1cc(/C=C2/C(=N)N3C(=NC2=O)SN=C3S(C)(=O)=O)ccc1OS(=O)(=O)c1ccccc1	?	nt	22.7%	nt	-7.4%[57 µM]	?
CC(C)(C)C1CCC(=NNS(=O)(=O)c2ccc(Br)cc2)CC1 (stereo unspecified)	9.1%	5.3%	8.8%	7.94µM*	61.3%	-3.4%
COc1ccc(C(=O)Cc2ccc(F)cc2)c(OC)c1	27.8%	19.9%	-1.4%	32.7%[59 µM]	43.6%	7.9%
C=CCOc1c(Br)cc(CNc2nccs2)cc1OC	?	-5.6%	-7.6%	11.2µM*	0.8%	?
S=c1ncc2[nH]c(=S)[nH]c2[nH]1	nt	nt	?	nt	?	11.2µM*
COc1cccc(C(=O)Nc2ccc3nc(N4CCC(C)CC4)cc(C)c3c2)c1	1.2%	nt	12.4%	-1.8%[59 µM]	19.7%	-27.6%
CCOC(=O)CSC1=C(C#N)C(=O)NC(c2ccc(OC)cc2)S1 (stereo unspecified)	50.1µM*	nt	5.9%	?	8.8%	25.1µM*
CCN(CC)CCn1c(SCC(=O)Nc2ccc(F)cc2)nc2c(sc3ccccc32)c1=O	-15.4%	-6.0%	nt	35.5µM*	nt	nt
SMILES	BAZ2B inh	L3MBTL1 inh	GLS inhibitor	G9a inh	HP1b binding inh	JMJD2A Tudor
Cc1cc(C(=O)OCC(=O)NC2CCCC2)c2ccccc2n1	-3.7%	2.0%	7.7%	-1.3%[0.501 µM]	26.6%	-13.8%
O=C(NCCNC1CCC(c2ccccc2)CC1)c1ccc(F)cc1 (stereo unspecified)	25.1µM*	-1.8%	-7.9%	?	?	5.62µM*
O=C(O)CCN1CCc2ccccc2C1c1ccncc1 (stereo unspecified)	-24.6%	nt	0.5%	50.1µM*	46.3%	-6.0%
Clc1ccc(N2CCN(Cc3ccco3)CC2)cc1	50.1µM*	-1.0%	4.7%	5.01µM*	?	1.78µM*
COc1ccc(Cc2n[nH]c(=S)n2Cc2ccccc2)cc1Cl	?	-12.1%	-25.4%	6.31µM*	-17.5%	56.2µM*
Cc1ccc2c(=O)cc(C(=O)Nc3sc4c(c3C(=O)NCc3ccco3)CCC4)oc2c1	-18.6%	nt	-7.3%	-27.4%[59 µM]	22.0%	-25.0%
Cc1ccc(-n2c(Cn3nc(C(F)(F)F)cc3C)n[nH]c2=S)cc1	-24.6%	nt	1.6%	?	2.6%	56.2µM*
COc1ccc(N2CCn3c2nc2c3c(=O)n(CCc3ccccc3)c(=O)n2C)c(OC)c1	-1.5%	-4.9%	nt	?	nt	nt
CC1CCN(CC(O)COC2CC(C)CC(C)(C)C2)CC1 (stereo unspecified)	nt	nt	-4.6%	nt	64.0%	6.4%
COc1ccc(NC(=O)CN(C)C(=O)Cc2ccc3c(c2)OCCO3)cc1	13.2%	1.2%	5.1%	5.1%	22.5%	-10.8%
COc1ccc(-c2csc(NC(=O)c3ccoc3C)n2)cc1	?	-13.3%	0.1%	50.1µM*	-0.1%	-14.1%
Cn1c(=O)n(-c2ccc(F)c(Cl)c2)c(=O)c2sc3ccccc3c21	?	nt	11.7%	-27.5%[59 µM]	23.2%	-7.3%
Cc1cc(C)c(C)c(C(=O)CSc2nnc(-c3ccc4[nH]c(C)c(C)c4c3)o2)c1C	13.3%	-9.4%	4.1%	25.1µM*	28.5%	-14.6%
N#Cc1nc(COc2ccccc2)oc1N1CCC(Cc2ccccc2)CC1	?	-23.4%	0.5%	12.6µM*	?	-31.8%
CCOc1ccc(NC(=O)NCCN2CCN(c3cc(Cl)ccc3C)CC2)cc1	-10.2%	nt	-1.3%	-13.3%[59 µM]	18.6%	-13.4%
